Records with an inconclusive call do not appear. Activity calls are given as the source filed them. Calls follow the shape of the dose curve; as a rule, active = well fitted curve in the direction sought with a large enough effect; inconclusive = small, poorly fitted or top-dose-only effect, or another doubt; inactive = no such curve, though single readings can be large; an effect the other way counts as inactive or inconclusive.
What was measured:
[1] = system: CRL-7250; experiment: Cytotoxic Profiling of Annotated Libraries Using Quantitative High-Throughput Screening (AID 1296008); details: Five cell lines viability, CellTiter-Glo ATP luminescence, 48-72 h; max response: active compounds read low; also: nearly all actives have a fitted effect of over 60% in size
How it was run: (§1)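 Cells exposed to compounds for 48 or 72 hr at 37 degrees Celsius. Viability read as ATP-coupled luminescence with CellTiter-Glo after 10 min at room temperature.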

[2] = system: HaCat; experiment: as above; details: Five cell lines viability, CellTiter-Glo ATP luminescence, 48-72 h; max response: active compounds read low
How it was run: as §1

[3] = system: KB-3-1; experiment: as above; details: Five cell lines viability, CellTiter-Glo ATP luminescence, 48-72 h; max response: active compounds read low
How it was run: as §1

[4] = system: NIH3T3; experiment: as above; details: Five cell lines viability, CellTiter-Glo ATP luminescence, 48-72 h; max response: active compounds read low
How it was run: as §1

[5] = system: C33A; experiment: Primary qHTS to identify gynecologic anti-cancer compounds using libraries of approved drugs and bioactive compounds (AID 1345084); details: Gynecologic cancer cell panel viability, ATPlite luminescence, 48 h; series mostly up to 57.5 µM; also: nearly all actives have a fitted effect of over 55% in size
How it was run: (§2)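 Cytotoxicity screen measuring ATP content by luciferase luminescence. Each compound is applied at five concentrations for 48 h at 37 C with 5% CO2.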

[6] = system: CAOV3; experiment: as above; details: Gynecologic cancer cell panel viability, ATPlite luminescence, 48 h; series mostly up to 57.5 µM
How it was run: as §2

[7] = system: CASKI; experiment: as above; details: Gynecologic cancer cell panel viability, ATPlite luminescence, 48 h; series mostly up to 57.5 µM
How it was run: as §2

[8] = system: Es-2; experiment: as above; details: Gynecologic cancer cell panel viability, ATPlite luminescence, 48 h; series mostly up to 57.5 µM
How it was run: as §2

[9] = system: HeLa; experiment: as above; details: Gynecologic cancer cell panel viability, ATPlite luminescence, 48 h; series mostly up to 57.5 µM
How it was run: as §2

[10] = system: Hek293T; experiment: as above; details: Gynecologic cancer cell panel viability, ATPlite luminescence, 48 h, control line for the selectivity index; series mostly up to 57.5 µM
How it was run: as §2

[11] = system: JEG-3; experiment: as above; details: Gynecologic cancer cell panel viability, ATPlite luminescence, 48 h; series mostly up to 57.5 µM
How it was run: as §2

[12] = system: OV90; experiment: as above; details: Gynecologic cancer cell panel viability, ATPlite luminescence, 48 h; series mostly up to 57.5 µM
How it was run: as §2

[13] = system: PA-1; experiment: as above; details: Gynecologic cancer cell panel viability, ATPlite luminescence, 48 h; series mostly up to 57.5 µM
How it was run: as §2

[14] = system: SKOV3; experiment: as above; details: Gynecologic cancer cell panel viability, ATPlite luminescence, 48 h; series mostly up to 57.5 µM
How it was run: as §2
% is scaled to controls: 0 for no effect and ±100 for the full control effect.

CC(=O)O[C@@H]1C[C@]2(C)[C@@]3(CCC4[C@@]5(C)CC[C@H](O[C@@H]6O[C@H](C(=O)O)[C@@H](O)[C@H](OC7OC(CO)C(O)C(O)[C@H]7O[C@@H]7O[C@@H](C)[C@H](O)[C@@H](O)[C@H]7O[C@@H]7OC[C@](O)(CO)[C@H]7O)[C@H]6OC6OC(CO)C(O)C(O)C6O)C(C)(C)C5CC[C@]42C)OC[C@@]12CCC(C)(C)CC23 (some centres not stated)
inactive: max response [1] -2.03% | max response [2] 0.508% | max response [3] -5.11% | max response [4] 0.621% | activity change, negative = cytotoxicity [5] 2.65% [at 6.55 µM] | activity change, negative = cytotoxicity [6] 0.174% [at 6.55 µM] | activity change, negative = cytotoxicity [7] 16.9% [at 6.55 µM] | activity change, negative = cytotoxicity [8] -3.44% [at 6.55 µM] | activity change, negative = cytotoxicity [9] -0.755% [at 6.55 µM] | activity change, negative = cytotoxicity [10] -10.7% [at 6.55 µM] | activity change, negative = cytotoxicity [11] -4.85% [at 6.55 µM] | activity change, negative = cytotoxicity [12] -14.9% [at 6.55 µM] | activity change, negative = cytotoxicity [13] -13% [at 6.55 µM] | activity change, negative = cytotoxicity [14] 27.9% [at 6.55 µM]

Cc1ccc(N2CCN(CCC3NC(=O)c4ccccc43)CC2)cc1C (configuration not stated)
inactive: max response [1] 4.52% | max response [2] -0.27% | max response [3] -2.29% | max response [4] 0.934% | Potency [5] | Potency [6] | Potency [7] | Potency [8] | Potency [9] | Potency [10] | Potency [11] | Potency [12] | Potency [13] | Potency [14]

O=C(NCCCc1ccccc1)C1CCC(CNS(=O)(=O)c2cccc3nsnc23)CC1 (configuration not stated)
inactive: max response [1] -1.65% | max response [2] -4.58% | max response [3] -11.8% | max response [4] -18.1% | Potency [5] | Potency [6] | Potency [7] | Potency [8] | Potency [9] | Potency [10] | Potency [11] | Potency [12] | Potency [13] | Potency [14]

CC(C)/C=C1\NC(=O)C(C(C)C)n2c1nc1ccccc1c2=O (configuration not stated)
inactive: max response [1] 2.92% | max response [2] -9.75% | max response [3] -2.24% | max response [4] -0.19% | Potency [5] | Potency [6] | Potency [7] | Potency [8] | Potency [9] | Potency [10] | Potency [11] | Potency [12] | Potency [13] | Potency [14]

C=C1CCC2[C@](C)(CCC[C@@]2(C)C=O)[C@H]1CC/C(C)=C/CO (some centres not stated)
inactive: max response [1] 2.68% | max response [2] 2.96% | outcome [3] | max response [4] 1.76% | Potency [5] | Potency [6] | Potency [7] | Potency [8] | Potency [9] | Potency [10] | Potency [11] | Potency [12] | Potency [14]

CC1=C(C(=O)OC2CCCCC2)C(c2ccc([N+](=O)[O-])cc2)C2=C(CC(C)(C)CC2=O)N1 (configuration not stated)
inactive: max response [1] 1.32% | max response [2] -9.38% | max response [3] -12% | max response [4] -3.56% | Potency [5] | Potency [6] | Potency [7] | Potency [8] | Potency [9] | Potency [10] | Potency [11] | Potency [12] | Potency [14]
